Measurements published in the supplement of paper PMC11732987, “Enantioselective OTUD7B fragment discovery through chemoproteomics screening and high-throughput optimisation” (Communications Chemistry, 2025).

Assays:
Assay in all cases: log2 ratio of Biotin-Ahx-Ub-VS probe labelling (fragment/DMSO); higher = less target engagement (more negative = stronger competition), active = hit call of the paper (q ≤ 0.05, log2 ratio ≤ -1)
Conditions in all cases: compound concentration: 200 uM; treatment time: 3 h
USP19 = biological target: T1, USP19 (UniProt O94966)
T1 sequence (whole entry): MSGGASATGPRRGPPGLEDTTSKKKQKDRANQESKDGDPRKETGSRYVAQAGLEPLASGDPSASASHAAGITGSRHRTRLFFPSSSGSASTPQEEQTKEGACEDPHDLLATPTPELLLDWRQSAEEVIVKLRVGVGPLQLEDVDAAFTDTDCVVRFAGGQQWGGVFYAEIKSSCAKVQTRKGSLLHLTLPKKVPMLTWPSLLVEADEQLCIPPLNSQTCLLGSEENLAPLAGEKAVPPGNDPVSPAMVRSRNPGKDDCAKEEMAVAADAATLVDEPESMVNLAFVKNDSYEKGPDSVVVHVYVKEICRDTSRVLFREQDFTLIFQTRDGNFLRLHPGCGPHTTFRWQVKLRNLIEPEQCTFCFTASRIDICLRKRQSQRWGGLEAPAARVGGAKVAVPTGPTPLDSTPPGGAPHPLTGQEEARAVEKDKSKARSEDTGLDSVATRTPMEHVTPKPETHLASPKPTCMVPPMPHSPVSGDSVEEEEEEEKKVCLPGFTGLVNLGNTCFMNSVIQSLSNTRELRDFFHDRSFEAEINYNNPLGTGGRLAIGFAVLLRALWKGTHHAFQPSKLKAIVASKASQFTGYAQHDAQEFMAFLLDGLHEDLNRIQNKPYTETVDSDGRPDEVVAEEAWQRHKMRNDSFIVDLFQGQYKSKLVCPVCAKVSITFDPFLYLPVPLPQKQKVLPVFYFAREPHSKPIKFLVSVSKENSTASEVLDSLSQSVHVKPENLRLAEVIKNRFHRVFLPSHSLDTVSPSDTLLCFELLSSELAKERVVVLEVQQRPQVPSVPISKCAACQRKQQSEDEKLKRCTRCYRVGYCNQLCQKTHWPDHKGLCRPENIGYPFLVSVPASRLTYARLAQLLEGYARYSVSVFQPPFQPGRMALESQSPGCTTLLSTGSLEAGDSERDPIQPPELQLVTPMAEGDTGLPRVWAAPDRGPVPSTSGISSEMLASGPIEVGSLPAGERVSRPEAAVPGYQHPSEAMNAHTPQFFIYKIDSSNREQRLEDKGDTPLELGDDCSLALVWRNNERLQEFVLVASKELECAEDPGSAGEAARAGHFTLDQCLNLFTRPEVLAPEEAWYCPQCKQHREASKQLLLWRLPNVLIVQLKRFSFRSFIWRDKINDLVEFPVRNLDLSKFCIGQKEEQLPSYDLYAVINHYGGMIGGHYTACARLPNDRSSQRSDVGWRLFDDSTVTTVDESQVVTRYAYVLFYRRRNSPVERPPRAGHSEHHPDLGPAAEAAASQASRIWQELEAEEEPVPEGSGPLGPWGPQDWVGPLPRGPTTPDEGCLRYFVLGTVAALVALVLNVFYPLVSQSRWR
Method in brief: (§1)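 Average log2 ratios of fragment over vehicle were obtained by unpaired t-test from global-median-normalised Spectronaut label-free quantities. Proteins with ≥2 unique peptides were included. HEK293T lysate (495 µg per sample) was treated in triplicate with fragment at 200 µM or vehicle for 3 h, then with Biotin-Ahx-Ub-VS at 0.5 µM final for 1 h, and labelled DUBs were NeutrAvidin-enriched and run by diaPASEF LC-MS/MS.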

USP22 = biological target: T2, USP22 (UniProt Q9UPT9)
T2 sequence (whole entry): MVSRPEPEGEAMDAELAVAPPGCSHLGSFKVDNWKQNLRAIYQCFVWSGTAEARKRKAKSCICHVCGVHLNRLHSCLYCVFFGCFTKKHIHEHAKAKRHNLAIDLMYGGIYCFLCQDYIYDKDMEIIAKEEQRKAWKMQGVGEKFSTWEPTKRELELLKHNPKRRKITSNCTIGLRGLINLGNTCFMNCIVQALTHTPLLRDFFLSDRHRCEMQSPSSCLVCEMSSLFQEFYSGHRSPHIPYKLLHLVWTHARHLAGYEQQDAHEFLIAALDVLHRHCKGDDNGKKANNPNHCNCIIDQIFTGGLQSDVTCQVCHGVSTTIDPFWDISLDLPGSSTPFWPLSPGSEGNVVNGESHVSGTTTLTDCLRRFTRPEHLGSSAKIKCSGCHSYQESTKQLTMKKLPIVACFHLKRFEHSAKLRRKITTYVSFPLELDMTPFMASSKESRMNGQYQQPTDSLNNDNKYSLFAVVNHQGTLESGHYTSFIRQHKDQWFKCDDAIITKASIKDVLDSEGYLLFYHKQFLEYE
Method in brief: as §1

USP24 = USP24 (UniProt Q9UPU5)
Sequence of USP24 (Q9UPU5 whole entry): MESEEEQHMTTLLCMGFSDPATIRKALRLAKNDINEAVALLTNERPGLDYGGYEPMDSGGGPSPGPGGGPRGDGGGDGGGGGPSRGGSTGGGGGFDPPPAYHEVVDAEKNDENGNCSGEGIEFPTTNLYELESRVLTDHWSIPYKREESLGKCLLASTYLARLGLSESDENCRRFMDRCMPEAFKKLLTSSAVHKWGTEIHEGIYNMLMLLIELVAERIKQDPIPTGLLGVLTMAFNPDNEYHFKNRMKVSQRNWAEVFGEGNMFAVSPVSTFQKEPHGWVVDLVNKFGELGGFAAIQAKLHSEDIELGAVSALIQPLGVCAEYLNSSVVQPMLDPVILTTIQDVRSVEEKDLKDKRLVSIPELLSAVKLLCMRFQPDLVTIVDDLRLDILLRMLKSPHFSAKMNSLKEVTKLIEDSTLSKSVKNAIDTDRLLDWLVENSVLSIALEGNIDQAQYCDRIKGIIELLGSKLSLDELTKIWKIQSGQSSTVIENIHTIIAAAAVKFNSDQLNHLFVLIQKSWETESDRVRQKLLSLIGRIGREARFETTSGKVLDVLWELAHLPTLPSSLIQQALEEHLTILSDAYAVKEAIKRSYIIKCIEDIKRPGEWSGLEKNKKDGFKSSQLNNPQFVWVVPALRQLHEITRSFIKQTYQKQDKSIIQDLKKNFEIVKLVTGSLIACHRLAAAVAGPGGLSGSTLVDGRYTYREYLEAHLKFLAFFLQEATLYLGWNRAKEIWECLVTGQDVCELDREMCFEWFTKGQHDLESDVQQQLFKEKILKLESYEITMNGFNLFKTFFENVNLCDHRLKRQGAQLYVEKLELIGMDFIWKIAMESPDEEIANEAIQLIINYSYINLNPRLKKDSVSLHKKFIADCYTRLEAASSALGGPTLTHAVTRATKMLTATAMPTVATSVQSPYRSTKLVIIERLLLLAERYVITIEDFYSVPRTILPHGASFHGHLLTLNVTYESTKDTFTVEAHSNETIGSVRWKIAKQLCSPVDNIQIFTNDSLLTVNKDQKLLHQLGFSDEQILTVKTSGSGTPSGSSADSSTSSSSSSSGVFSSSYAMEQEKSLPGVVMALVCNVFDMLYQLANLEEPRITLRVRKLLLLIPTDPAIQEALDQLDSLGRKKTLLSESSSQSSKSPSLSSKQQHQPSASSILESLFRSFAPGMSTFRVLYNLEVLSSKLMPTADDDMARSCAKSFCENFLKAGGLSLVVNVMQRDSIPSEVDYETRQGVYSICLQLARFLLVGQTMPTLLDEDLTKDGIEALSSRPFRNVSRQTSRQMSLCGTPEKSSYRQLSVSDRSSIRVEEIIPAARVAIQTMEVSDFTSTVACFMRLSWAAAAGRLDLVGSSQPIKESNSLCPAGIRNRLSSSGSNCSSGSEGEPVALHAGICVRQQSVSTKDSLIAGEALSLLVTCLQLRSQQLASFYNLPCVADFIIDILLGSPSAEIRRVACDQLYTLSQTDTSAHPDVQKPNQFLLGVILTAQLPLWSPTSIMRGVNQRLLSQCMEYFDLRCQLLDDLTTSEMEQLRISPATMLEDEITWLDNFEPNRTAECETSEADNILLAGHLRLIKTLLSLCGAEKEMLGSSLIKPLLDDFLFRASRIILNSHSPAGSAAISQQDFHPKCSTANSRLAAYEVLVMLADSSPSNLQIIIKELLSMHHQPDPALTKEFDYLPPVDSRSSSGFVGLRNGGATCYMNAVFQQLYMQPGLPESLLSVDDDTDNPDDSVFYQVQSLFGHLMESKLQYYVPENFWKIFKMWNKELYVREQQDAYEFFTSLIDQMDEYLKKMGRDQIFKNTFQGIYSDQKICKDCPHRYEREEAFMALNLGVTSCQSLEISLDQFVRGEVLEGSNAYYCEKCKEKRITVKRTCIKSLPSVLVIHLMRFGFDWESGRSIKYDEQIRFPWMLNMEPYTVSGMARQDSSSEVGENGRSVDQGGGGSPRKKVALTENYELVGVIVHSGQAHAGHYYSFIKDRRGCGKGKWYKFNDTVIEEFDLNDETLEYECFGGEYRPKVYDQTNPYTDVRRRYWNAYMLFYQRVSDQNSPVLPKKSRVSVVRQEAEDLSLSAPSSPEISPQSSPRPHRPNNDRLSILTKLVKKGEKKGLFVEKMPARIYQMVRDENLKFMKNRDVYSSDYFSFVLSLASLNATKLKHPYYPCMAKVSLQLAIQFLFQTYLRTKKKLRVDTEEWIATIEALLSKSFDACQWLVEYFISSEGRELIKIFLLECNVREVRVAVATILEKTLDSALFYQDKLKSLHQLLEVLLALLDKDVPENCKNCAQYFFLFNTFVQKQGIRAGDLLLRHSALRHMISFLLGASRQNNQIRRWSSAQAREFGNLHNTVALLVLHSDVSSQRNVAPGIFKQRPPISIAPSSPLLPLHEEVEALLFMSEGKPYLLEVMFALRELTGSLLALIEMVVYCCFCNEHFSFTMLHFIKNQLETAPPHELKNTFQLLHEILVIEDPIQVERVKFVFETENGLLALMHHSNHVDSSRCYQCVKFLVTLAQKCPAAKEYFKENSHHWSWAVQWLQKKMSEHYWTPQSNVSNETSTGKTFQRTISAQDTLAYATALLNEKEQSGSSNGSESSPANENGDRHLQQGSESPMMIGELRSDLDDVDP
Method in brief: as §1

USP25 = biological target: T3, USP25 (UniProt Q9UHP3)
T3 sequence (whole entry): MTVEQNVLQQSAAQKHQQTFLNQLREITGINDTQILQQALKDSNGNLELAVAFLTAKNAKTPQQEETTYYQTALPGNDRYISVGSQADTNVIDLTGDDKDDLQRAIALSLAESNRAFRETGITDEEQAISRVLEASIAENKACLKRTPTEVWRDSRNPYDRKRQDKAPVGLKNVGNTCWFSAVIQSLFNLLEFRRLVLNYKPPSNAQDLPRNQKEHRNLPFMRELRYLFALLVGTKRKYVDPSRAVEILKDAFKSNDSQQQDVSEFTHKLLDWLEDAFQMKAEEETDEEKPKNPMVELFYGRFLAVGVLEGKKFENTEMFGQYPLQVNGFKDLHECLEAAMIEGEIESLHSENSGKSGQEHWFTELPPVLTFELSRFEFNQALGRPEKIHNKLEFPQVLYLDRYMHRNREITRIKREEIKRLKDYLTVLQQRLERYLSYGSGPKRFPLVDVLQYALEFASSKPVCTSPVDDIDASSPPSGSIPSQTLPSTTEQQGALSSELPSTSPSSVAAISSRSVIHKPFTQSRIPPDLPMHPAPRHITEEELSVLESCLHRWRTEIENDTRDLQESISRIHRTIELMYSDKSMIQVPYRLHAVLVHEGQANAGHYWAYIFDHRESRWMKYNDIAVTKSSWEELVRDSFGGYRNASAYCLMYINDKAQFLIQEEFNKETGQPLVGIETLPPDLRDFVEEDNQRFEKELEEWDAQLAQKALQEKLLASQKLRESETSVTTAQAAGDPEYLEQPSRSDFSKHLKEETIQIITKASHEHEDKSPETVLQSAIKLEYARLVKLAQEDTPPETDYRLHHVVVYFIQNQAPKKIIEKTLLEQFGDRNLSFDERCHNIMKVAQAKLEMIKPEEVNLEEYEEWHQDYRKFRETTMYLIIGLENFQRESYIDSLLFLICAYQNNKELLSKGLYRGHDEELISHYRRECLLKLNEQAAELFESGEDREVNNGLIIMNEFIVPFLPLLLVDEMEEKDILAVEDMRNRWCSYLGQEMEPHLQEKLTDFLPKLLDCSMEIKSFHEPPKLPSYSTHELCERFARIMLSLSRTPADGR
Method in brief: as §1

USP28 = biological target: T4, USP28 (UniProt Q96RU2)
T4 sequence (whole entry): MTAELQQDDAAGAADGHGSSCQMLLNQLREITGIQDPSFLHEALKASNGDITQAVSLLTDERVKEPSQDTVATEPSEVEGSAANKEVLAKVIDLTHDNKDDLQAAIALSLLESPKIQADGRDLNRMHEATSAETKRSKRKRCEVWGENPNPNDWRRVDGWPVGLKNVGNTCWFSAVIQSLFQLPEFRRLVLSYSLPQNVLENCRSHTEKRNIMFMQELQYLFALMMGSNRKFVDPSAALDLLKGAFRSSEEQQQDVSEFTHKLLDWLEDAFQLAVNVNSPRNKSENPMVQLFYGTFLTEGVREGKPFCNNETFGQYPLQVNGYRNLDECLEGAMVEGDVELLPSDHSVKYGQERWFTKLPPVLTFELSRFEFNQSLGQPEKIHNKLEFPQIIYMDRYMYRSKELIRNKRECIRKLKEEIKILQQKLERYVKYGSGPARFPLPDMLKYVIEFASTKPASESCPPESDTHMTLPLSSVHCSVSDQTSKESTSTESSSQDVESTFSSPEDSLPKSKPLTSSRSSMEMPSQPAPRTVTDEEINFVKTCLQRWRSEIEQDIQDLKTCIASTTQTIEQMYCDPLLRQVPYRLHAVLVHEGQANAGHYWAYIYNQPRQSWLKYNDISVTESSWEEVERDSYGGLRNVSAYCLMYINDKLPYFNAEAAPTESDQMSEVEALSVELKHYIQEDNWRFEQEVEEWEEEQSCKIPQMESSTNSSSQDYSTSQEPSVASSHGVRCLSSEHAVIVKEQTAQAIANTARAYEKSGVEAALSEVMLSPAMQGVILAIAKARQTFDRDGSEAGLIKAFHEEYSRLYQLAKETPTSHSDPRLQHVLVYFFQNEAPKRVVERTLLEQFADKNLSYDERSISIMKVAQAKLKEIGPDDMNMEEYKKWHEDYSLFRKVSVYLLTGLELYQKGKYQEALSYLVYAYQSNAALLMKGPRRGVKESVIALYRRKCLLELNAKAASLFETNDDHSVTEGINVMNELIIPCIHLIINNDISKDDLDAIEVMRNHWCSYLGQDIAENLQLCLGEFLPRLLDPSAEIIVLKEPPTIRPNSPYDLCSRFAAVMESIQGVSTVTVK
Method in brief: as §1

Measured: log2 ratio of Biotin-Ahx-Ub-VS probe labelling

Cc1nc(CC2CCN(C(=O)CCl)CC2)no1
inactive: USP19 -0.747 | USP22 -0.386 | USP24 -0.783 | USP25 -0.763 | USP28 -0.873
